{"source": "PubChem BioAssay (Tox21)", "note": "Records with an inconclusive call do not appear. Where a call stands in place of a potency, no number is given. The source made the active and inactive calls. The call rests on the fitted dose curve. Potency means the concentration at half of the fitted maximal effect."}
{"experiment": "Nuclear factor erythroid 2-related factor 2/antioxidant responsive element (Nrf2/ARE) small molecule agonists: luciferase reporter gene qHTS assay in human keratinocytes (AID 1919969); further: nearly all actives have a fitted effect of over 35% in size", "conditions": "KeratinoSens HaCaT ARE-luciferase, luminescence, 24 h; series mostly up to 92.4 µM", "excerpt": "National Center for Advancing Translational Sciences [NCATS]\nDivision of Preclinical Innovation [DPI]\nU.S. Environmental Protection Agency [EPA]\nNational Institutes of Environmental Health Sciences [NIEHS]\nNational Toxicology Program [NTP]\nU.S. Food and Drug Administration [FDA]\nOxidative stress has been implicated in the pathogenesis of a variety of diseases ranging from cancer to neurodegeneration. The antioxidant response element (ARE) signaling pathway plays an important role in the amelioration of oxidative stress. The KeratinoSens (Givaudan, Switzerland) is an in vitro test method which quantifies luciferase induction as a measure of activation of Keap1-Nrf2-antioxidationt/electrophile response element (ARE) dependant pathway in HaCaT human keratinocytes stably transfected with a selectable plasmid. The KeratinoSens assay is a cell-based assay with a reporter cell line to detect potential skin sensitizers by their ability to induce the Nrf2/ARE-response. The activation of the report gene under culture conditions can be detected by ONE-Glo Luciferase Assay System (Promega, Madison, WI). This cell line has been used to screen the Tox21 10K compound library to identify agonists that induce oxidative stress. The cytotoxicity of the Tox21 compound library against the KS-ARE cell line was tested in parallel by measuring the cell viability using CellTiter- Fluor assay system (Promega, Madison, WI) in the same wells.\nHaCaT derived cell line KeratinoSens were dispensed at 1,500 cells/5uL/well in 1536-well white wall/solid bottom plates using a Multidrop Combi (ThermoFisher Scientific, Waltham, MA) dispenser. After the assay plates were incubated at 37 C/5% CO2 for 5 h, 23 nL of compounds dissolved in DMSO, positive controls or DMSO only was transferred to the assay plate by a pintool workstation (Kalypsys, San Diego, CA). The plates were incubated at 37 C/5% CO2 for 23 h, followed by addition of 1uL/well of CellTiter-Fluor reagent into the assay plates using a Flying Reagent Dispenser (Aurora Discovery, San Diego, CA) for cell viability readout that measures cytotoxicity. After 1 h incubation at 37 C/5% CO2 the fluorescence intensity was measured using a ViewLux (PerkinElmer, Shelton, CT) plate reader. Then 4uL/well of One-Glo were added using a Flying Reagent Dispenser. After the plates were incubated at room temperature for 30 min, the luminescence intensity in the assay plates was measured using ViewLux plate reader."}
{"smiles": "CC(=O)N[C@@H](CCC(N)=O)C(=O)O", "Potency": "inactive"}
{"smiles": "CC(=O)c1cnccn1", "Potency": "inactive"}
{"smiles": "CCCCOCCOC(=O)COc1ccc(Cl)cc1Cl", "Potency": "inactive"}
{"smiles": "O=NN(CCCl)C(=O)NC1CCCCC1", "Potency": "inactive"}
{"smiles": "C=CC(C)(CCC=C(C)C)OC(=O)c1ccccc1", "note": "(stereo not given)", "Potency": "24.3 µM (active)"}
{"smiles": "COc1cc(C(=O)NS(=O)(=O)c2ccccc2C)ccc1Cc1cn(C)c2ccc(NC(=O)OC3CCCC3)cc12", "Potency": "inactive"}
{"smiles": "CCCCCCC(O)CCCCCCCCCCC(=O)OC", "note": "(stereo not given)", "Potency": "inactive"}
{"smiles": "CCOC(=O)OCC/C(SC(=O)OCC)=C(\\C)N(C=O)Cc1cnc(C)nc1N", "Potency": "inactive"}
{"smiles": "C[C@H](CCC(=O)NCC(=O)O)[C@H]1CC[C@H]2[C@@H]3[C@H](O)C[C@@H]4C[C@H](O)CC[C@]4(C)[C@H]3C[C@H](O)[C@]12C", "Potency": "inactive"}
{"smiles": "CC[C@@H](N)CO", "Potency": "inactive"}
{"smiles": "CCN(CC)c1ccc2c(-c3ccc(S(=O)(=O)O)cc3S(=O)(=O)[O-])c3ccc(=[N+](CC)CC)cc-3oc2c1", "Potency": "inactive"}
{"smiles": "O=C(CCN1CCN2CCCC2C1)N1c2ccccc2Sc2ccc(Cl)cc21", "note": "(stereo not given)", "activity, positive = activation": "-8.3% [at 19 µM] (inactive)"}
{"smiles": "CN=C(NC#N)Nc1ccc(C2=NNC(=O)CC2C)cc1", "note": "(stereo not given)", "Potency": "inactive"}
{"smiles": "CCc1nccnc1C", "Potency": "inactive"}
{"smiles": "CCN(CC)C(=O)N(CC)CC", "Potency": "inactive"}
{"smiles": "CCC1(C)NC(=O)NC1=O", "note": "(stereo not given)", "Potency": "inactive"}
{"smiles": "CCN(CC)c1cccc(C)c1", "Potency": "inactive"}
{"smiles": "CCCCCCCCCCCCCOP(=O)(O)O", "Potency": "inactive"}
{"smiles": "COC(=O)C(C)O", "note": "(stereo not given)", "Potency": "inactive"}
{"smiles": "Cc1cc(N)c2cc(NC(=O)Nc3ccc4nc(C)cc(N)c4c3)ccc2n1", "Potency": "inactive"}
{"smiles": "COc1ccccc1N1CCN(CCCNc2cc(=O)n(C)c(=O)n2C)CC1", "Potency": "inactive"}
{"smiles": "COc1cc2c(cc1OC)CN(C(=O)[C@H](C)N[C@@H](CCc1ccccc1)C(=O)O)[C@H](C(=O)O)C2", "Potency": "inactive"}
{"smiles": "CC(=O)N/N=C/c1ccc([N+](=O)[O-])o1", "Potency": "33.5 µM (active)"}
{"smiles": "Nc1ccc(C(=O)OCC(O)CO)cc1", "note": "(stereo not given)", "Potency": "inactive"}
{"smiles": "NS(=O)(=O)c1cc2c(cc1Cl)CN(C1CCCCC1)C2=O", "Potency": "inactive"}
{"smiles": "Cc1cccn2c(=O)c(-c3nnn[nH]3)cnc12", "activity, positive = activation": "-2.87% [at 19 µM] (inactive)"}
{"smiles": "CCOC(=O)c1c(N)sc2c1CCN(Cc1ccccc1)C2", "Potency": "inactive"}
{"smiles": "COc1ccc(N)c([N+](=O)[O-])c1", "Potency": "inactive"}
{"smiles": "C[C@@H]1CN(CCCn2c3ccccc3c3ccccc32)C[C@H](C)N1", "Potency": "inactive"}
{"smiles": "Cc1cc(C)n(CO)n1", "Potency": "inactive"}
{"smiles": "CCC(=O)O[C@]1(C(=O)CCl)[C@@H](C)C[C@H]2[C@@H]3CCC4=CC(=O)C=C[C@]4(C)[C@@]3(F)[C@@H](O)C[C@@]21C", "Potency": "inactive"}
{"smiles": "OCCCO", "Potency": "inactive"}
{"smiles": "N#Cc1cscn1", "Potency": "inactive"}
{"smiles": "Cc1ccc2oc(CN(Cc3ccccc3)C(=O)Nc3c(F)cc(F)cc3F)c(-c3ccc(Cl)cc3)c2c1", "Potency": "inactive"}
{"smiles": "COc1ccc(-c2coc3cc(O)ccc3c2=O)cc1", "Potency": "inactive"}
{"smiles": "COCCC(=O)OC", "Potency": "68.6 µM (active)"}
{"smiles": "CCN1CC(CCN2CCOCC2)C(c2ccccc2)(c2ccccc2)C1=O", "note": "(stereo not given)", "Potency": "inactive"}
{"smiles": "O=C(C1CCCCC1)N1CC(=O)N2CCCc3ccccc3C2C1", "note": "(stereo not given)", "Potency": "inactive"}
{"smiles": "CCCCCCCCN", "Potency": "inactive"}
{"smiles": "Nc1cc(C(=O)O)c(O)c(S(=O)(=O)O)c1", "Potency": "inactive"}
